Measured values as given in the supplement of paper PMC7595190.
Where a name gives a salt, the structure may show the parent alone. A number with no mark means an inactive call.

What was measured:
Experiment in all cases: CellTox Green cytotoxicity fluorescence relative to DMSO vehicle (fold of vehicle RFU); higher = more cell death (loss of membrane integrity), active = 2 or more
[1] = test system: CMK
Outline: (§1)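 CellTox Green reagent was added when MV4-11, CMK and Kasumi-1 cells were seeded at 4.0 × 10^4 cells per well, and single compounds from the Selleckchem apoptosis library were added at final 0.01, 0.1 and 1 µM in DMSO (vehicle 0.1% DMSO). Fluorescence at Ex 485 nm and Em 520 nm was read after 24, 48 and 72 h at 37 °C, 5% CO2. The reported cytotoxicity corresponds to loss of membrane integrity, given as fold of the DMSO vehicle.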

[2] = test system: Kasumi-1
Outline: as §1

[3] = test system: MV4-11
Outline: as §1

| Structure (SMILES) | CellTox Green cytotoxicity fluorescence ([1]; 0.01 µM, 24 h) | CellTox Green cytotoxicity fluorescence ([1]; 0.01 µM, 48 h) | CellTox Green cytotoxicity fluorescence ([1]; 0.01 µM, 72 h) | CellTox Green cytotoxicity fluorescence ([1]; 0.1 µM, 24 h) | CellTox Green cytotoxicity fluorescence ([1]; 0.1 µM, 48 h) | CellTox Green cytotoxicity fluorescence ([1]; 0.1 µM, 72 h) | CellTox Green cytotoxicity fluorescence ([1]; 1 µM, 24 h) | CellTox Green cytotoxicity fluorescence ([1]; 1 µM, 48 h) | CellTox Green cytotoxicity fluorescence ([1]; 1 µM, 72 h) | CellTox Green cytotoxicity fluorescence ([2]; 0.01 µM, 24 h) | CellTox Green cytotoxicity fluorescence ([2]; 0.01 µM, 48 h) | CellTox Green cytotoxicity fluorescence ([2]; 0.01 µM, 72 h) | CellTox Green cytotoxicity fluorescence ([2]; 0.1 µM, 24 h) | CellTox Green cytotoxicity fluorescence ([2]; 0.1 µM, 48 h) | CellTox Green cytotoxicity fluorescence ([2]; 0.1 µM, 72 h) | CellTox Green cytotoxicity fluorescence ([2]; 1 µM, 24 h) | CellTox Green cytotoxicity fluorescence ([2]; 1 µM, 48 h) | CellTox Green cytotoxicity fluorescence ([2]; 1 µM, 72 h) | CellTox Green cytotoxicity fluorescence ([3]; 0.01 µM, 24 h) | CellTox Green cytotoxicity fluorescence ([3]; 0.01 µM, 48 h) | CellTox Green cytotoxicity fluorescence ([3]; 0.01 µM, 72 h) | CellTox Green cytotoxicity fluorescence ([3]; 0.1 µM, 24 h) | CellTox Green cytotoxicity fluorescence ([3]; 0.1 µM, 48 h) | CellTox Green cytotoxicity fluorescence ([3]; 0.1 µM, 72 h) | CellTox Green cytotoxicity fluorescence ([3]; 1 µM, 24 h) | CellTox Green cytotoxicity fluorescence ([3]; 1 µM, 48 h) | CellTox Green cytotoxicity fluorescence ([3]; 1 µM, 72 h) |
| --- | --- | --- | --- | --- | --- | --- | --- | --- | --- | --- | --- | --- | --- | --- | --- | --- | --- | --- | --- | --- | --- | --- | --- | --- | --- | --- | --- |
| CCOc1cc(C(C)(C)C)ccc1C1=N[C@@](C)(c2ccc(Cl)cc2)[C@@](C)(c2ccc(Cl)cc2)N1C(=O)N1CCN(CCCS(C)(=O)=O)CC1 | 0.987 | 0.993 | 1.01 | 0.995 | 0.996 | 1 | 1.02 | 1.05 | 1.02 | 0.977 | 0.992 | 1.01 | 0.987 | 0.969 | 0.96 | 1.03 | 1.03 | 1.03 | 0.993 | 1.01 | 1.01 | 1.03 | 1.07 | 1.13 | 1.07 | 1.63 | 2.02 (active) |
| CCCC[C@@H](C=O)NC(=O)[C@H](CC(C)C)NC(=O)OCc1ccccc1 [Calpeptin] | 1 | 0.98 | 0.961 | 0.992 | 1 | 1.02 | 0.994 | 1.01 | 1.01 | 0.957 | 0.968 | 0.962 | 0.965 | 0.93 | 0.913 | 1.01 | 1.02 | 1.03 | 0.979 | 0.988 | 0.986 | 1.01 | 1.02 | 1.01 | 1.01 | 1.01 | 0.999 |
| COc1nc(-c2ccc3c(c2)OCO3)n(-c2ccc(NC(=O)CSc3ccccc3)cc2)n1 [SecinH3] | 1.03 | 1.04 | 1.05 | 0.992 | 0.997 | 0.985 | 0.996 | 1.01 | 1.01 | 1.02 | 1.03 | 1.04 | 1.02 | 1.02 | 1.01 | 0.941 | 0.989 | 1.02 | 1.02 | 1.02 | 1.02 | 1.01 | 1.01 | 1 | 1 | 1.03 | 1.05 |
| COc1c/c(=C2\C=c3ccccc3=N2)[nH]/c1=C\c1[nH]c(C)cc1C [Obatoclax Mesylate] | 0.914 | 0.907 | 0.894 | 0.921 | 0.88 |  | 1.01 | 1 | 0.819 | 0.975 | 0.917 | 0.921 | 0.977 | 1.01 | 1.05 | 1.17 | 1.31 | 1.42 | 0.935 | 0.93 | 0.916 | 0.96 | 0.997 | 1.02 | 1.21 | 1.78 | 2.14 (active) |
| CCC(CC)n1ccc2c(C(=O)NCc3c(C)cc(C)[nH]c3=O)cc(C#N)cc21 | 0.768 | 0.767 | 0.8 |  |  |  |  |  |  |  |  |  | 0.942 | 0.956 | 0.925 | 1.01 | 0.971 | 0.978 | 0.856 | 0.857 | 0.869 |  |  |  |  |  |  |
| CCOC(=O)C1=C(N)Oc2ccc(Br)cc2C1C(C#N)C(=O)OCC (stereo unspecified) | 0.931 | 0.915 | 0.892 | 0.944 | 0.948 | 0.975 | 0.954 | 0.967 | 0.968 | 0.946 | 0.93 | 0.927 | 0.923 | 0.902 | 0.875 | 1.01 | 1.05 | 1.06 | 0.97 | 0.991 | 1.01 | 0.944 | 0.944 | 0.948 | 0.96 | 0.957 | 0.957 |
